Results from the supplement of paper PMC10849652.
The full data set covers some 8,800 targets. This sample favours those with a hit. About 0.5% of all pairs of compound and target were hits.

Key:
Experiment in all cases: log2 fold change, soluble protein after heating vs DMSO (PISA); higher = thermal stabilisation; K562 lysate, 10 uM; active = over 0.2 and 3.5 SD of the protein, either way, in both replicates (recomputed)
ibrutinib = compound: C=CC(=O)N1CCC[C@@H](n2nc(-c3ccc(Oc4ccccc4)cc3)c3c(N)ncnc32)C1 [ibrutinib]
How it was run: (§1)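 K562 pellets were dounce-homogenised in PBS pH 7.4 with 1 mM MgCl2, and the crude extract at 1 mg/mL protein was treated with 10 μM compound for 30 min. Aliquots were heated for 3 min across 48°C-58°C, pooled, and brought to 0.5% NP-40 at 4°C; soluble protein was the supernatant after 21,000xg for 90 min. Soluble protein was quantified by TMTpro 16plex LC-MS/MS with channel sums equalised, and reported as log2 fold change in thermal stability against DMSO controls, with values from duplicates.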

[1] = compound: CC(=O)c1cnc2ccc(-c3cc(Cl)c(O)c(Cl)c3)nc2c1N[C@H]1CC[C@H](CN(C)C)CC1
How it was run: as §1

[2] = compound: CC1=CC=C(C=C1)SC2=C3C=C(SC3=CN=C2)C(=O)N
How it was run: as §1

ralimetinib = compound: CC(C)(C)Cn1c(N)nc2ccc(-c3[nH]c(C(C)(C)C)nc3-c3ccc(F)cc3)nc21 [ralimetinib]
How it was run: as §1

[3] = compound: CC(C)(O)CC(=O)NCCn1ccc2ncnc(Nc3ccc(Oc4cccc(C(F)(F)F)c4)c(Cl)c3)c21
How it was run: as §1

[4] = compound: CC(C)C1=C2N=C(C=C(N2N=C1)NCC3=CC=CC=C3)NCCCCCCN
How it was run: as §1

[5] = compound: CC1=C(C(CC(=O)N1)C2=CC=C(C=C2)C(F)(F)F)C(=O)NC3=C(C=C4C(=C3)C=NN4)F
How it was run: as §1

[6] = compound: CC1=C(C2=C(C=C1)C(=O)C3=CC=CC=C3N2CCCN)C
How it was run: as §1

[7] = compound: CC1=C(C=C(C=C1)NC(=O)C2=CC(=CC=C2)C(C)(C)C#N)NC3=CC4=C(C=C3)N=CN(C4=O)C
How it was run: as §1

[8] = compound: CC1=C(C=C(C=C1)NC(=O)C2=CC(=CC=C2)N(C)C)NC(=O)C3=CC=C(C=C3)O
How it was run: as §1

Measured: log2 fold change

ZFYVE19 isoform 3 (UniProt Q96K21)
Chain of UniProt Q96K21 (Q96K21 whole entry, looked up): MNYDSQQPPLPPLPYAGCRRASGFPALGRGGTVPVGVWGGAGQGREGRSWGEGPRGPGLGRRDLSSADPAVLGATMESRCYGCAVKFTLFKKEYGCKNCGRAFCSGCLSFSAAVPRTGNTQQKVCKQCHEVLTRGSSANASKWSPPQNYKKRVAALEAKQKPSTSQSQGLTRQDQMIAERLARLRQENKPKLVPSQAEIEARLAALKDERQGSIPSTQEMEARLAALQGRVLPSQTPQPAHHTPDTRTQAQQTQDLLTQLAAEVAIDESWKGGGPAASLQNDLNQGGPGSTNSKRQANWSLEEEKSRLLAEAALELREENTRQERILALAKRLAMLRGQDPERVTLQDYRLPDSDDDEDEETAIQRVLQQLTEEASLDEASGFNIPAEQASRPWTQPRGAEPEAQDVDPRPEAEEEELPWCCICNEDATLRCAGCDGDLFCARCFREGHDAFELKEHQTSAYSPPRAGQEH
inactive: ibrutinib 0.085 | [1] -0.084 | [2] 0.047

XPOT (UniProt F5GYW6)
inactive: [1] -0.027 | [2] 0.041

UPF3B (UniProt Q9BZI7)
Chain of UniProt Q9BZI7 (Q9BZI7 whole entry, looked up): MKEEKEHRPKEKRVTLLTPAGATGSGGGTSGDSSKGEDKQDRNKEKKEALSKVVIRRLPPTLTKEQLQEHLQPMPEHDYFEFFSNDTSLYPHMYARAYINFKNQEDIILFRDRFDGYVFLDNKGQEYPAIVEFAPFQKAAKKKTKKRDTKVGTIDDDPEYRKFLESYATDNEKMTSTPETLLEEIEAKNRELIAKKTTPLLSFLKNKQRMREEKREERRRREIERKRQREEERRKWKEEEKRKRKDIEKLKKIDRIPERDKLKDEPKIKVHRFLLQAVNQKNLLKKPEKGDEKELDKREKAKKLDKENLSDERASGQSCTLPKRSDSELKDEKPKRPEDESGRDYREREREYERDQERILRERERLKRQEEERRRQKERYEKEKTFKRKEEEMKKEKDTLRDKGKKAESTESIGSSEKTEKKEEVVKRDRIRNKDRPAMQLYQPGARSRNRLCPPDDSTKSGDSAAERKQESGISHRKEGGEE
inactive: ibrutinib -0.011 | [1] 0.024 | ralimetinib 0.007 | [3] -0.006 | [4] -0.021 | [5] 0.018 | [6] -0.04 | [7] 0.008 | [8] -0.001 | [2] -0.003

WAS (UniProt P42768)
Chain of UniProt P42768 (P42768 whole entry, looked up): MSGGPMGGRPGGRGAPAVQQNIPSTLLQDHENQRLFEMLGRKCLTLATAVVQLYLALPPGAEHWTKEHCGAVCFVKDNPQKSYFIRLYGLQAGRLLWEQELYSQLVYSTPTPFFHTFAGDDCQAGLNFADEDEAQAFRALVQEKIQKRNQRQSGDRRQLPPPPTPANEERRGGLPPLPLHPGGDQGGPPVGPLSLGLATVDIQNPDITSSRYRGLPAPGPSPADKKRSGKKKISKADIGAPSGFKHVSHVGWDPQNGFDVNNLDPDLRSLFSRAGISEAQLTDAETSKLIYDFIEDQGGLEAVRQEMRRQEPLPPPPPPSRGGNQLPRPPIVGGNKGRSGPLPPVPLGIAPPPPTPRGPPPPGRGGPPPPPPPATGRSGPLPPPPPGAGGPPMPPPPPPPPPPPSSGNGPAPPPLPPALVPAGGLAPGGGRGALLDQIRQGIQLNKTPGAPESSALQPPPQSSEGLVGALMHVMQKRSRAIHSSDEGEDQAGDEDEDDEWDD
inactive: ibrutinib -0.06 | [4] -0.01 | [5] 0.071 | [6] 0.143

ZC3H11A (UniProt O75152)
Chain of UniProt O75152 (O75152 whole entry, looked up): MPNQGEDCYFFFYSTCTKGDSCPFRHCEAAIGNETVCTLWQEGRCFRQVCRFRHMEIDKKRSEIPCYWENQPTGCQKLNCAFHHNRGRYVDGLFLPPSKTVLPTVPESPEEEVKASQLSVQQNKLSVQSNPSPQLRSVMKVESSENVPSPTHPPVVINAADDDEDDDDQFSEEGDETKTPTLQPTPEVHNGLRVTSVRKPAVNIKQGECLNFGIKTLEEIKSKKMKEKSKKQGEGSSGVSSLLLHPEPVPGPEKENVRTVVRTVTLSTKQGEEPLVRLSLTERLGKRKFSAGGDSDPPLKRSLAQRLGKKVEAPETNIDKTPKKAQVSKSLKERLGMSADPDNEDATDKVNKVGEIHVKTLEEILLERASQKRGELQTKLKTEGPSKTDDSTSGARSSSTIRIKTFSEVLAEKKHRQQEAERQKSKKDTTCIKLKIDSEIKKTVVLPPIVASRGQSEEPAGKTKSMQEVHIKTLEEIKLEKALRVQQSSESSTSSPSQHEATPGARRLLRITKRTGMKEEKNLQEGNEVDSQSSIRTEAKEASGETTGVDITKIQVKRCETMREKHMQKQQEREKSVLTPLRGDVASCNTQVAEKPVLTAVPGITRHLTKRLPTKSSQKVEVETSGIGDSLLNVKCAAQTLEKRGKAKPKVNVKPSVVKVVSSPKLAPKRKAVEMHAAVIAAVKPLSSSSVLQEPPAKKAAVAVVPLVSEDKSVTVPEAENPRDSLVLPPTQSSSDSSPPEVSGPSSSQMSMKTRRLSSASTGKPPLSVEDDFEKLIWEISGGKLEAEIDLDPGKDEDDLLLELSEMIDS
inactive: ibrutinib 0.025 | [1] -0.1 | ralimetinib 0.019 | [3] -0.034 | [4] 0.025 | [5] 0.084 | [6] -0.016 | [7] 0.041 | [8] 0.041 | [2] -0.096
